A selection: hits, their analogues and other compounds. The true share with any hit is near 4.8%.
DAX1 inh-1: inhibits human nuclear receptor DAX1 | hit rate 0.99% among 340,000 | HEK293 Gal4-DAX1 luciferase reporter, luminescence | inhibition, % at 6.75 µM | AID 504766;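 active = inhibition above the mean over all tested compounds plus 3 SD, cut at about 4.2% in these data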;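 note: inhibition shows as a rise in luminescence from relieved DAX1 repression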
SMARCA2 act: activators of SMARCA2 function; MG213 cells, MMTV-luciferase reporter, dexamethasone, overnight; activation, % at 9.1 µM; hit rate 1% among 370,000; in the data active = activation above about 7.8%
hgDAF12 agonist: activates the H. glycines DAF-12 receptor ligand-binding domain. hit rate 1.8% among 370,000. activation, % at 6.8 µM. HEK293 GAL4-hgDAF12 UAS-luciferase reporter, agonist luminescence; normalized to butyrate control;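 active = activation above a cutoff set at the mean of all screened compounds plus 3 SD, cut at about 10% in these data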
DAX1 inh-2: blocks DAX1 repression of SF-1 activated StAR promoter; hit rate 1.1% among 370,000; HEK293T StAR-luciferase reporter, SF-1/DAX-1 repression relief; inhibition, % at 6.8 µM;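 active = inhibition above the mean over all tested compounds plus 3 SD, cut at about 3.6% in these data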;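 note: higher inhibition means more luminescence from relief of DAX-1 repression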
ssDAF12 agonist: S. stercoralis DAF-12 activation, primary screen | HEK293 ssDAF-12/GRIP1 lit1-tk-luc reporter, luminescence; % of 3 µM dafachronic acid response | activation, % at 6.8 µM | hit rate 1% among 370,000;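 active = activation above the mean over all tested compounds plus 3 SD, cut at about 0.9% in these data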
hcDAF-12 act: activates DAF-12 receptor from parasite H. contortus; HEK293 hcDAF-12 lit1-tk-luc reporter, luminescence; 0% DMSO, 100% Δ7-dafachronic acid; activation, % at 6.8 µM; hit rate 1.4% among 370,000;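 active = activation above the mean of all tested compounds plus 3 SD, cut at about 5.5% in these data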
LXR ag: counter-screen for hcDAF-12 agonists: agonists of human LXR-beta; 3,400 tested, under 10 active; shares compounds with hcDAF-12 act; activation, % at 6.8 µM; HEK293 Gal4-LXR tk-luc reporter, luminescence, 24 h; normalized: DMSO 0%, positive control 100%;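 active = mean percent activation of the reporter above a cutoff set as the average over tested compounds plus their standard deviation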
Target sequence (P55055 whole entry, looked up, the tested form may be a part): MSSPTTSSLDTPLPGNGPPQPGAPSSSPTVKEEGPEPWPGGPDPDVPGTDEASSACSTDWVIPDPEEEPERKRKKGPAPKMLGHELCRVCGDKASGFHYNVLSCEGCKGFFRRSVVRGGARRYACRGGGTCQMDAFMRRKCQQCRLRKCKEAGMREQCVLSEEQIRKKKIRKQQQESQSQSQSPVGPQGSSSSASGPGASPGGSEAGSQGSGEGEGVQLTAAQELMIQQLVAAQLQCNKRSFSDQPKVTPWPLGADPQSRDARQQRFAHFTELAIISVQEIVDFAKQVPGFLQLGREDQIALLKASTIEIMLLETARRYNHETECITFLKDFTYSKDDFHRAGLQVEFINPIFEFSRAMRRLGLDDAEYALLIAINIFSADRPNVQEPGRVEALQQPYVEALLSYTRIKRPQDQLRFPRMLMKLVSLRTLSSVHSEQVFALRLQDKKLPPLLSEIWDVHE
hcDAF12 ag: confirmation of H. contortus DAF-12 agonists; activation, % at 6.8 µM; HEK293 hcDAF-12 lit1-tk-luc reporter, luminescence; % of Δ7-dafachronic acid response; hit rate 61% among 3,400; shares compounds with hcDAF-12 act;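 active = mean activation across triplicate tests above the threshold derived from the earlier primary screen, cut at about 5.5% in these data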
Numbers stand for hits; i = inactive; nt = not tested or not shown; ! = a repeat was not active.

SMILES | DAX1 inh-1 | SMARCA2 act | hgDAF12 agonist | DAX1 inh-2 | ssDAF12 agonist | hcDAF-12 act | LXR ag | hcDAF12 ag
CC(C)c1ccccc1OCC(=O)N(C)CC(=O)Nc1ccc(F)cc1 | i | i | i | i | i | i | nt | nt
CCCS(=O)(=O)Nc1c(C(=O)OC)[nH]c2ccccc12 | i | i | i | i | i | 10 | i | i
CCC1CCCCN1C(=O)COC(=O)COc1ccc(Br)cc1 (stereo not given) | i | i | i | i | i | i | nt | nt
COc1cc(O)cc2occ(-c3ccc(O)cc3)c(=O)c12 | i | i | i | i | i | i | nt | nt
Cc1cc2ccccc2n1CCNC(=O)c1ccc(S(=O)(=O)N2CCCCC2)cc1 | i | i | i | i | i | 7.5 | i | i
CCOc1ccc(-c2cn(-c3ccc(OC)cc3)c(SC)n2)cc1 | i | i | 11 | i | i | 7.0 | i | i
Cc1cc2nn(-c3ccc(Cl)cc3)nc2cc1N | i | i | i | i | 1.0 | 9.7 | i | 13
CC(C)(C)S(=O)(=O)c1cnc2c(-c3ccc(Cl)cc3)cnn2c1N | i | i | i | i | i | i | nt | nt
O=C(CSc1nccc2ccccc12)N1CCN(c2ccccn2)CC1 | i | i | i | i | i | 8.2 | i | i
Cc1ccccc1S(=O)(=O)NC(=O)C1(C)CCN1C(=O)CC(c1ccccc1)c1ccccc1 (stereo not given) | nt | i | i | i | i | i | nt | nt
COc1ccc(-c2cc(-c3ccccc3O)[nH]n2)cc1 | i | i | 21.8 | 3.7 | 4.4 | 19.5 | i | 23.1
O=C(O)c1cc(Cl)c2ccccc2c1O | i | i | i | i | i | 6.9 | i | i
Cc1ccc(-c2cc(-c3ccc(F)cc3)n[nH]2)c(O)c1 | 11.8 | i | 18.1 | i | 4.8 | 20.1 | i | 17.9
CC(C)(C)n1nnnc1C(c1ccccc1)N1CCN(CCN2CCOCC2)CC1 (stereo not given) | nt | i | i | i | i | i | nt | nt
CCOc1ccc(N2C(=O)C(=O)/C(=C(/O)c3ccccc3)C2c2ccccc2[N+](=O)[O-])cc1 (stereo not given) | i | i | i | i | 1.3 | 9.4 | i | i
Cn1c(=O)c2c(-c3ccccc3)n(-c3ccccc3Br)cc2n(C)c1=O | nt | i | i | i | i | i | nt | nt
O=C(Nc1ccccc1)c1cnc2ccccc2n1 | i | i | 11 | i | 1.1 | 7.5 | i | 7.4
Cc1c(Cc2ccccc2)c(=O)oc2c(C)c(OCC(=O)NCC3CCC(C(=O)O)CC3)ccc12 (stereo not given) | i | i | i | i | i | 7.3 | i | i
Cc1ccc(/C=C2\OC(=O)c3ccccc32)cc1 | i | i | i | i | i | 8.4 | i | 8.5
COc1ccccc1C(=O)Nc1ccc2ccccc2c1 | i | i | 14 | i | 1.6 | 20 | i | 12
CCOc1ccc(C(=O)NCCC(=O)N2CCC3(CC2)NCCc2[nH]cnc23)cc1OCC | i | i | i | i | i | i | nt | nt
Cc1cnc(NC(=O)c2cc3c(s2)CCCC3)s1 | i | i | i | i | i | 9.0 | i | 7.0
CC(=O)O[C@H]1CC(=O)OC(C)(C)C2CC(=O)[C@]3(C)C(CC[C@@](C)([C@@H](O[C@@H]4O[C@H](CO)[C@@H](O)[C@H](O)[C@H]4O)c4ccoc4)[C@@]34O[C@@H]4C(=O)O)[C@]21C (stereo not given in full) | i | i | i | i | i | i | nt | nt
COC(=O)c1c(NC(=S)Nc2ccc(F)cc2[N+](=O)[O-])sc2c1CCCCC2 | i | i | i | i | i | 9.5 | i | i
CC1(c2nc3ccccc3[nH]2)CCC(=O)N1Cc1ccc(F)cc1 (stereo not given) | nt | i | i | i | i | i | nt | nt
SMILES | DAX1 inh-1 | SMARCA2 act | hgDAF12 agonist | DAX1 inh-2 | ssDAF12 agonist | hcDAF-12 act | LXR ag | hcDAF12 ag
O=C(c1ccc(-c2ccc([N+](=O)[O-])cc2)o1)N1CCCCC1 | i | i | 17 | i | i | 8.4 | i | i
C=CCN1CC(O)=C(c2nc3ccccc3[nH]2)C1=N | i | i | i | i | i | i | nt | nt
Cc1ccc(C(=O)NC2CCCCCCC2)c(Cl)c1 | i | i | i | i | i | 6.9 | i | 8.8
COc1ccc2nc(N=Nc3ccc(O)c4ccccc34)sc2c1 | i | i | i | i | i | 12 | i | i
O=C(c1ccco1)[C@@H]1[C@@H]2C(=O)N(c3ccc(F)cc3)C(=O)[C@@H]2C2c3ccccc3C=CN21 (stereo not given in full) | nt | i | i | i | i | i | nt | nt
Fc1ccc(-n2c(Cn3nnc4ccccc43)n[nH]c2=S)cc1 | i | i | i | i | i | i | nt | nt
O=C(Cn1cncn1)NCc1cccc(OC(F)F)c1 | i | i | i | i | i | 6.8 | i | i
CN1C(=O)[C@@](O)(c2cn(C)c3ccccc23)c2cc(F)ccc21 | nt | i | i | i | i | i | nt | nt
Cc1occc1C(=O)Nc1ccc2c(c1)OCO2 | i | i | i | i | i | i | nt | nt
COc1cccc(NC(=O)CN(C)C(=O)CNC(=O)c2ccc(Oc3ccccc3)cc2)c1 | i | i | i | i | i | i | nt | nt
COc1ccc(/C=C2\CC3(OC(=O)c4ccco4)CCCN2C3)cc1 (stereo not given) | nt | i | i | i | i | i | nt | nt
O=C(CSc1nc(C2CC2)nc2ccccc12)N1c2ccccc2Sc2ccccc21 | i | i | i | i | i | i | nt | nt
O=S(=O)(c1ccccc1)N(Cc1ccccn1)Cc1ccccn1 | i | i | i | i | i | i | nt | nt
CCOC(=O)C1=NN(c2ccccc2)C2=NC(C)=C(C(=O)OC)C(c3ccc(C)cc3)N12 (stereo not given) | i | i | i | i | i | 8.3 | i | i
O=C1CCC[C@H]2C[C@H](NCc3cccs3)CC[C@]23CCCN13 | nt | nt | i | nt | i | i | nt | nt
Cc1ccc2c(c1)sc(=NC(=O)c1cccs1)n2C | i | i | 15 | i | 1.6 | 7.9 | i | 23
O=C(NCC1CCCO1)C1CC(=O)N(c2ccc(Cl)cc2)C1 (stereo not given) | i | i | i | i | i | i | nt | nt
COc1ccc(NC(=O)COC(=O)c2cc(OC)c(OC)c(OC)c2)c([N+](=O)[O-])c1 | i | i | i | i | i | i | nt | nt
COc1cc2ccccc2cc1C(=O)Nc1nccs1 | i | i | 11 | i | 1.4 | 10.0 | i | 11
CCCCC[n+]1ccn(-c2nc3ccccc3nc2[N-]S(=O)(=O)c2ccccc2)c1 | i | i | i | i | i | i | nt | nt
O=C(CSc1nc2sc3c(c2c(=O)n1-c1ccc(Cl)cc1)CCC3)Nc1ccc(C(=O)O)cc1 | nt | i | i | i | i | 7.9 | i | i
CCC1CCCCN1CCCNC(=O)c1ccc2c(c1)NC(=O)CN2C (stereo not given) | i | i | i | i | i | 8.8 | i | i
O=C(Nc1ccc(F)cc1)c1nsc(Cl)c1Cl | i | i | 11 | i | 2.8 | 9.7 | i | 11
Nc1cccc2c1C(=O)N(CCOc1ccccc1F)C2=O | i | i | 11 | i | 1.9 | 18 | i | 18

Source: PubChem (The Scripps Research Institute Molecular Screening Center)
